Gal4-VP16 FLuc – Gal4-VP16 reporter inhibition counter-screen; actives 3.5% (n = 310,000); Drosophila S2 Gal4-VP16 UAS-luciferase, luminescence, 20 h; Potency, µM (highest dose often 53.6 µM), most hits filed as inhibitors;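 also: Gal4-VP16 expression switched on by copper sulfate through the metallothionein promoter; nearly all actives have a fitted effect of over 50% in size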
ELG1 repair inh – ELG1-dependent DNA repair inhibition; actives 2.3% (n = 330,000); AID 504467; HEK293T ELG1-luciferase reporter, luminescence, 16 h; DNA damage induced by 5-fluorouridine; Potency, µM (highest dose often 46.1 µM), hits mostly inhibitors; also: nearly all actives have a fitted effect of over 55% in size
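DMSO vehicle served as the neutral condition. Each well held 2,000 cells given 5-fluorouridine plus compound; after 16 hr at 37 °C/5% CO2, ONE-Glo was added and luciferase measured 30 min later.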
TSHR antag – blocks TSH signaling through the human TSH receptor; actives 0.2% (n = 330,000); P16473; activity change, negative = inhibition, % at 11.5 µM; TSHR-expressing cells, TSH-stimulated cAMP HTRF, 2 h; hits give low values;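 active = activity change below a set negative limit, meaning inhibition stronger than a set level, cut at about -70% in these data; inconclusive = activity change between two set negative limits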
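Read-out is FRET at 665 nm (cryptate excitation 337 nm) from a cryptate-tagged anti-cAMP antibody, competed by cell cAMP against cAMP-d2. Compounds are tested on freshly harvested TSHR cells challenged with 4nM TSH (EC80) for 2 hours at 37 deg C.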
RORg inh – blocks mouse ROR gamma transcriptional activity; AID 2551; P51450; actives 5.4% (n = 310,000); Potency, µM (top dose mostly 53.6 µM), usual class: inhibitors; Drosophila S2 Gal4-RORgamma UAS-luciferase reporter, 20 h; also: nearly all actives have a fitted effect of over 60% in size
Target sequence (P51450 whole entry, looked up, the tested form may be a part): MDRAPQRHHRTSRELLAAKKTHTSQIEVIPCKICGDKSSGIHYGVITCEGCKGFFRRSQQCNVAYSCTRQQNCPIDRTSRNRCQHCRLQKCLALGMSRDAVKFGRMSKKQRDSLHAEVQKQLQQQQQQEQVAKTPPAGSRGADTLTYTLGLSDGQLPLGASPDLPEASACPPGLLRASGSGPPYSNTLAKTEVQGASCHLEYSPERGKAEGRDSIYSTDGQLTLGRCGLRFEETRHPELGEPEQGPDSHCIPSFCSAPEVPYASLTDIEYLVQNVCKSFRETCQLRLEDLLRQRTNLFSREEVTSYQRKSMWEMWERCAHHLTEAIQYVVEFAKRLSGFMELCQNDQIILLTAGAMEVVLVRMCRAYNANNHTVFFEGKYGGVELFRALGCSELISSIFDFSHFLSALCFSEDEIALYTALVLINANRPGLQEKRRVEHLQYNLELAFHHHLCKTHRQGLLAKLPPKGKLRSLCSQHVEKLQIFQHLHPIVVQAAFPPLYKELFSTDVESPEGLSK
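A Gal4/UAS one-hybrid system in insect cells: metallothionein-promoter Gal4–ROR gamma fusion plus Photinus luciferase reporter. Copper sulfate 700 uM final, 20 hr ambient incubation, luminescent detection after 10 min with reagent.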
Coupling enz – inhibits coupling enzyme system, counter-screen for aldolase hits. coupling enzyme system counterscreen, AmpLite Red fluorescence. activity change, negative = inhibition, % at 58.2 µM, hits read low. actives 0.67% (n = 290,000). AID 2472; in the data active = activity change below about -30%
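Counterscreen of the coupled detection system alone, without aldolase: glyceraldehyde-3-phosphate coupling enzymes plus AmpLite Red readout. Compounds at 57.5 uM final, 10 min RT preincubation, 20 min RT reaction, fluorescence 525/598 nm.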
Each line names hits and unclear results; the compound was inactive in the other large screens. A selection: hits, their analogues and other compounds. The true share with any hit is near 8%. Unless noted, calls follow the shape of the dose curve; as a rule, active = well fitted curve in the direction sought with a large enough effect; inconclusive = small, poorly fitted or top-dose-only effect, or another doubt; inactive = no such curve, though single readings can be large; an effect the other way counts as inactive or inconclusive.

c1ccc(Nc2nc(-c3cccnc3)nc3ccccc23)cc1	none (no result: ELG1 repair inh, TSHR antag)
Cc1cc(C)c(NC(=O)CN2C(=O)NC3(CCCCC3)C2=O)c(C)c1	none
Cc1ccc(-n2nnnc2C(Cl)(Cl)c2nnnn2-c2ccc(C)cc2)cc1	Gal4-VP16 FLuc 7.1µM, RORg inh 18µM
COc1ccccc1NS(=O)(=O)c1cccc(C(=O)N/N=C/c2c(C)nn(-c3ccccc3)c2N2CCCC2)c1	ELG1 repair inh inconclusive
Cc1cc(C)n(CCC(=O)N/N=C/c2c(O)ccc3ccccc23)n1	Gal4-VP16 FLuc inconclusive, ELG1 repair inh 3.66µM, RORg inh 1.12µM
O=c1cc(C(F)(F)F)nc(SCc2cccnc2)[nH]1	none
COc1ccc(OC)c(C2=Nn3c(nnc3-c3cccc(OC)c3OC)SC2)c1	none (no result: ELG1 repair inh, TSHR antag)
COc1cccc(/C=N/NC(=O)CNC(=O)c2cccs2)c1O	Gal4-VP16 FLuc 11µM, ELG1 repair inh inconclusive, RORg inh 3.2µM
CC[C@H](C)[C@H](N)C1=N[C@H](C(=O)N[C@@H](CC(C)C)C(=O)N[C@@H](CCC(=O)O)C(=O)N[C@@H](C(=O)N[C@H]2CCCCNC(=O)[C@@H](CC(N)=O)NC(=O)[C@@H](CC(=O)O)NC(=O)[C@@H](Cc3cnc[nH]3)NC(=O)[C@@H](Cc3ccccc3)NC(=O)[C@@H]([C@@H](C)CC)NC(=O)[C@@H](CCCN)NC2=O)[C@@H](C)CC)CS1	none (no result: ELG1 repair inh, TSHR antag)
COCCCNC(=O)C1CCC(CNS(=O)(=O)c2ccc3c(c2)CC(C)N3C(=O)C2CC2)CC1 (stereo unspecified)	none (no result: Coupling enz)
CN(C(=O)COC(=O)c1cn(-c2ccccc2)nc1-c1ccccc1)C1CCS(=O)(=O)C1 (stereo unspecified)	none
C/C(=C1/C(=O)N(c2ccc([N+](=O)[O-])cc2)N=C1c1ccccc1)N(C)C	Gal4-VP16 FLuc 14.1µM, RORg inh inconclusive
CC(C)(C)C1CCc2onc(C(=O)Nc3ccc(F)cc3F)c2C1 (stereo unspecified)	none
Cc1ccccc1CN1CCNC(=O)C1CC(=O)NCCN1CCCCC1=O (stereo unspecified)	ELG1 repair inh inconclusive (no result: Coupling enz)
Cc1ccccc1C(=O)c1cccn1CC(=O)NCc1cccc(Cl)c1	ELG1 repair inh inconclusive
CCc1ccc(Nc2nnc(SCC(=O)Nc3cccnc3Cl)s2)cc1	Gal4-VP16 FLuc inconclusive, RORg inh 11µM
CC1CCc2c(sc(NC(=O)CSc3ncn[nH]3)c2C#N)C1 (stereo unspecified)	Gal4-VP16 FLuc 0.079µM, RORg inh 0.32µM
COc1cccc(/C=N/NC(=O)CNC(=O)COc2cccc(C)c2)c1O	Gal4-VP16 FLuc 2.24µM, ELG1 repair inh inconclusive, RORg inh 0.282µM
COc1ccc(CNCc2c(F)cccc2F)cc1OC	none
COc1cccc(NC(=S)NCc2ccc(F)cc2)c1	Gal4-VP16 FLuc 7.08µM, RORg inh inconclusive
COc1ccc(Cl)cc1NC(=O)CSc1nc(N2CCCCC2)nc(N2CCCCC2)n1	none
CC(NC(=S)Nc1ccc(Cl)cc1Cl)C(c1cccs1)N1CCCC1 (stereo unspecified)	Gal4-VP16 FLuc inconclusive, RORg inh 11µM
COc1ccc(CCN(C)C(=S)Nc2ccc(SC(F)F)cc2)cc1OC	Gal4-VP16 FLuc inconclusive, ELG1 repair inh inconclusive, RORg inh 20µM
OCCCNC(=S)NC1CCCC1	none
CO[C@@H](C(C)C)[C@@H](C)[C@@H]1OC(=O)C[C@@H]1O	none (no result: ELG1 repair inh, TSHR antag)
NC(=S)N/N=C/c1ccccc1OC(=O)/C=C/c1ccccc1	Gal4-VP16 FLuc 3.5µM, RORg inh 3.5µM (no result: Coupling enz)
Cc1onc(-c2c(F)cccc2Cl)c1C(=O)N1CCSCC1	none
COC1C(O)C(CO)OC1n1cnc2c(=O)[nH]c(N)nc21 (stereo unspecified)	none (no result: ELG1 repair inh, TSHR antag)
C/C(=N\Nc1cc(C)nc(-c2ccccc2O)n1)c1ccccc1	ELG1 repair inh inconclusive
Cc1cc(Nc2cccc(Cl)c2Cl)n2ncnc2n1	Gal4-VP16 FLuc inconclusive, RORg inh 12.6µM
COc1cc(C(CC(=O)Nc2cc(C)ccn2)N2Cc3ccccc3C2=O)cc(OC)c1OC (stereo unspecified)	ELG1 repair inh inconclusive
COc1cc(-c2nnc(CSc3nc4ccccc4s3)o2)cc(OC)c1OC	ELG1 repair inh 11.6µM
C/C(=N\NC(=S)NC1CCCCC1)c1cccs1	Gal4-VP16 FLuc 0.79µM, RORg inh inconclusive
Cc1ccc(-c2csc(NC(=O)C3=NN(c4ccccc4)C(=O)CC3)n2)cc1	ELG1 repair inh 13µM
CS(C)(=O)=O	none (no result: ELG1 repair inh, TSHR antag)
Nc1cc(Cl)ccc1N1CCCCC1	none
CCn1cc(S(=O)(=O)c2ccc(Cl)cc2)c(=O)c2cc(OC)ccc21	none (no result: Coupling enz)
CCCN(CC1CC1)c1nc(N)c(C#N)c(CC#N)c1C#N	ELG1 repair inh inconclusive
COCCCNC(=S)NCCc1ccc(F)cc1	Gal4-VP16 FLuc inconclusive, ELG1 repair inh inconclusive, RORg inh 10µM
CCOC(=O)C1=C(c2ccccc2)NC(=S)NC1c1cc([N+](=O)[O-])ccc1OC (stereo unspecified)	Gal4-VP16 FLuc inconclusive, RORg inh 12.6µM (no result: Coupling enz)
Cc1cc(C)nc(-n2nc(C)c(Br)c2Nc2ccc(Br)cc2)n1	Gal4-VP16 FLuc 0.89µM, ELG1 repair inh inconclusive, RORg inh inconclusive
O=C(NC(=S)NC(CO)Cc1ccccc1)c1ccc(F)cc1 (stereo unspecified)	Gal4-VP16 FLuc inconclusive, ELG1 repair inh inconclusive, RORg inh 11µM
N#Cc1c(N)[nH]c(=S)c(C#N)c1-c1ccccc1	Gal4-VP16 FLuc inconclusive, RORg inh 10µM
CCNc1nc(Nc2ccc(C)c(Cl)c2)c2cnn(C)c2n1	ELG1 repair inh 9.2µM
CC[C@]1(C(=O)OC)[C@H]2C(=O)N(C)C(=O)[C@H]2[C@H]2CN=C(SCc3ccc(C)cc3)N21	none (no result: Gal4-VP16 FLuc, RORg inh, Coupling enz)
CSCC[C@H](C=O)NC(=O)[C@H](CC(C)C)NC(=O)[C@H](CC(C)C)NC(C)=O	RORg inh 11µM (no result: ELG1 repair inh, TSHR antag)
O=C(O)c1ccccc1Nc1cc(Cl)c2nonc2c1[N+](=O)[O-]	none (no result: Gal4-VP16 FLuc, RORg inh)
CCCCNc1nc(Nc2ccc(C)c(Cl)c2)c2cnn(C)c2n1	Gal4-VP16 FLuc inconclusive, ELG1 repair inh 18.3µM
NC(=O)CC(NC(=O)c1cccc(Br)c1)c1ccc(N2CCC(Br)CC2)c([N+](=O)[O-])c1 (stereo unspecified)	Gal4-VP16 FLuc inconclusive
COC(=O)c1ccc(C)c(NC(=O)c2c(-c3ccccc3)noc2C)c1	none
O=[N+]([O-])c1cccc(S(=O)(=O)NCCOc2cccc3cccnc23)c1	ELG1 repair inh inconclusive (no result: Coupling enz)
COc1cc2c(C#N)c(N3CCOCC3)nc(N)c2c(N)n1	Gal4-VP16 FLuc inconclusive, Coupling enz -52
Cc1ccc(S[C@@H](CCN2CC[C@H](C(C)(C)C)CCC2=O)c2ccccc2)cc1	Gal4-VP16 FLuc 10µM

From PubChem
